The source of these data is PubChem BioAssay (NCI).

Compounds without any hit were thinned out: in the full panel of roughly 83,000, 20% have a hit.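 For each line, cells grew in 96-well plates with the test compound present at a single concentration for 48 hours.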 Unmarked numbers belong to inactive results. Calls of active or inactive are those of the source. Rule for the calls: active = growth percent below 10; inactive = the rest.

Some test systems named below: K-562 leukemia; MALME-3M melanoma; MDA-MB-231 breast; SF-268 CNS; SF-295 CNS; SF-539 CNS; UACC-257 melanoma; M14 melanoma; HCT-15 colon; HT29 colon; SNB-75 CNS; U251 CNS; SK-MEL-5 melanoma; UACC-62 melanoma; LOX IMVI melanoma; SK-MEL-28 melanoma; SNB-19 CNS; PC-3 prostate; SK-MEL-2 melanoma.
Common to all, as to assay: NCI-60 one-dose screen, 48 h (100 = growth as untreated, 0 = no growth, -100 = all killed)
What all share (conditions): 10 µM unless noted

On to `O=C(/C=C/c1ccccc1Cl)c1ccc(O)cc1`, for which the growth is 32.8% in the assay with K-562 leukemia; 93.1% with MALME-3M melanoma; 89% in the assay on MDA-MB-231 breast; 53.7% with SF-268 CNS; 47.4% in the assay with SF-295 CNS; 94.1% with SF-539 CNS. In addition, the growth is 116% in the assay on UACC-257 melanoma; 76.8% in the assay with M14 melanoma; 37.5% in the assay on HCT-15 colon; 14.5% with HT29 colon; 46.7% in the assay with SNB-75 CNS; 31.4% in the assay on U251 CNS. For the same compound, the growth in the assay on SK-MEL-5 melanoma is 58.1%; in the assay on UACC-62 melanoma, 73.4%; in the assay with LOX IMVI melanoma, 36.2%; with SK-MEL-28 melanoma, 96.1%.

For the compound `COc1ccc2nc3cc(Cl)ccc3c(N3CCN(c4ccnc(Nc5ccc(F)cc5)n4)CC3)c2c1`, the growth in the assay on K-562 leukemia is 43.1%; in the assay on MALME-3M melanoma it was 105%; in the assay with MDA-MB-231 breast, 58.4%; in the assay on SF-268 CNS, 79.2%; with SF-295 CNS, 75.9%; in the assay with SF-539 CNS it was 85.4%. Besides, the growth in the assay on UACC-257 melanoma is 105%; in the assay on M14 melanoma, 102%; with HCT-15 colon, 48.3%; with HT29 colon, 83.3%; with SNB-75 CNS, 69.1%; with SNB-19 CNS, 82.4%. The results for the growth in the assay with PC-3 prostate, in the assay with UACC-62 melanoma and in the assay on SK-MEL-28 melanoma were 67.3%, 77.4% and 104%, respectively.

`CCOc1nc(-c2ccccc2)cc2c(O)c(C(=O)n3nc(C)cc3C)[nH]c(=O)c12`: the growth with K-562 leukemia is 86.7%; in the assay with MALME-3M melanoma, 102%; in the assay on MDA-MB-231 breast it was 112%; in the assay with SF-268 CNS it was 99%; with SF-295 CNS it was 101%; with SF-539 CNS it was 101%. Moreover, the growth in the assay on UACC-257 melanoma was 112%; in the assay with M14 melanoma, 102%; in the assay with HT29 colon, 104%; with SNB-75 CNS, 94.4%; in the assay on SNB-19 CNS it was 102%; in the assay on U251 CNS, 99.5%. Also, the growth with PC-3 prostate was 101%; in the assay on UACC-62 melanoma it was 110%; in the assay with SK-MEL-28 melanoma it was 109%.

On to `CSc1nnc(C2=CC(=O)c3ccccc3C2=O)n1-c1ccccc1`, for which the growth is -0.209% (active) with K-562 leukemia; 84.9% in the assay with MALME-3M melanoma; 93.2% in the assay with MDA-MB-231 breast; 92% in the assay with SF-268 CNS; 85.8% with SF-295 CNS; 98.1% in the assay on SF-539 CNS. Besides, the growth is 86.7% with UACC-257 melanoma; 92% with M14 melanoma; 95.3% in the assay with HCT-15 colon; 110% in the assay on HT29 colon; 74.8% with SNB-75 CNS; 91.5% in the assay on SNB-19 CNS. The growth in the assay with U251 CNS was 76.5%; in the assay on PC-3 prostate, 86.7%; with UACC-62 melanoma it was 84.1%; with SK-MEL-28 melanoma it was 105%.

Take `ClC1=C(Cl)C(Cl)=C(Cl)C1=C/C=C/c1ccccc1`: the growth was -18.9% (active) in the assay with K-562 leukemia; -38.8% (active) in the assay with MALME-3M melanoma; -17.2% (active) in the assay on MDA-MB-231 breast; -48.7% (active) in the assay on SF-268 CNS; -2.39% (active) in the assay on SF-295 CNS; -92.4% (active) with SF-539 CNS. Also, the growth with UACC-257 melanoma was -80.7% (active); in the assay with M14 melanoma it was -55.6% (active); in the assay on HCT-15 colon it was -77% (active); in the assay with HT29 colon, 7.03% (active); in the assay with SNB-75 CNS, 19.8%; in the assay on U251 CNS, -93.3% (active). Further, the growth with SK-MEL-5 melanoma is -97.3% (active); in the assay with UACC-62 melanoma it was -83.6% (active); in the assay on LOX IMVI melanoma it was -91.6% (active); with SK-MEL-28 melanoma it was -74.1% (active).

Take `COc1cc(/C=C/C(=O)c2ccc(F)cc2)ccc1OCCCCCOc1cc2c(cc1OC)C(=O)N1CCCC1C=N2` (stereo not given): the growth with K-562 leukemia is -6.46% (active); with MALME-3M melanoma, -77.6% (active); in the assay with MDA-MB-231 breast, -33% (active); in the assay on SF-268 CNS, -29.9% (active); in the assay on SF-295 CNS it was 72.2%; in the assay with SF-539 CNS it was -67.1% (active). In addition, the growth was 8.38% (active) in the assay on UACC-257 melanoma; -70% (active) in the assay with M14 melanoma; -3.47% (active) in the assay with HCT-15 colon; -18.8% (active) in the assay with HT29 colon; -57.5% (active) in the assay with SNB-75 CNS; 2.88% (active) with SNB-19 CNS. The growth in the assay with U251 CNS is -77.5% (active); in the assay on SK-MEL-5 melanoma, -78.1% (active); in the assay with UACC-62 melanoma, -92.4% (active); in the assay with LOX IMVI melanoma it was -94% (active); in the assay on SK-MEL-28 melanoma it was -48% (active); in the assay on SK-MEL-2 melanoma it was -18% (active).

On to `CC(=O)NC1(C(=O)O)CCCC1`, for which the growth in the assay on K-562 leukemia is 96.6%; in the assay with MALME-3M melanoma it was 135%; in the assay with MDA-MB-231 breast it was 119%; in the assay on SF-268 CNS, 111%; with SF-295 CNS it was 110%; with SF-539 CNS, 104%. For the same compound, the growth in the assay with UACC-257 melanoma is 100%; in the assay on M14 melanoma it was 110%; in the assay on HCT-15 colon, 112%; in the assay on HT29 colon, 116%; in the assay on SNB-75 CNS it was 102%; with U251 CNS it was 107%. Also, the growth with SK-MEL-5 melanoma was 112%; in the assay on UACC-62 melanoma, 110%; with LOX IMVI melanoma, 106%; with SK-MEL-28 melanoma, 88.6%.

Take `CCOC(=O)c1c(C)c(C(=O)OCC)n(C)c1C`: the growth was 103% with K-562 leukemia; 112% in the assay on MALME-3M melanoma; 85.6% with MDA-MB-231 breast; 93.9% in the assay with SF-268 CNS; 87.1% in the assay with SF-295 CNS; 101% with SF-539 CNS. The growth was 134% in the assay with UACC-257 melanoma; 112% in the assay on M14 melanoma; 88.5% in the assay on HT29 colon; 99.5% with U251 CNS; 126% in the assay with SK-MEL-5 melanoma; 83.8% with UACC-62 melanoma. For the same compound, the growth in the assay with LOX IMVI melanoma is 103%; in the assay with SK-MEL-28 melanoma, 116%.

Regarding `CC/C=C\C=C/C(=O)N/C=C/CC1Cc2cccc(O)c2C(=O)O1` (stereo not given), the growth in the assay with K-562 leukemia is 25.9%; in the assay with MALME-3M melanoma, 98.8%; with MDA-MB-231 breast, 64.3%; in the assay with SF-268 CNS, 119%; in the assay on SF-295 CNS, 262%; in the assay with SF-539 CNS it was 38.3%. Besides, the growth in the assay with UACC-257 melanoma is 86.7%; with M14 melanoma, 44.2%; in the assay with HCT-15 colon, 80.3%; with HT29 colon it was 44.1%; with SNB-75 CNS, 18.7%; with SNB-19 CNS, 56%. For the same compound, the growth in the assay on U251 CNS was 57.7%; in the assay on SK-MEL-5 melanoma, 13%; in the assay on UACC-62 melanoma, 61.4%; in the assay with LOX IMVI melanoma, 75%; with SK-MEL-28 melanoma it was 76.9%; with SK-MEL-2 melanoma it was 95.8%.

As for `CCOc1nc(-c2ccccc2)cc2c(O)c(-c3nnco3)[nH]c(=O)c12`, the growth in the assay with K-562 leukemia was 39.3%; in the assay on MALME-3M melanoma, 59.9%; with MDA-MB-231 breast, 38.7%; in the assay on SF-268 CNS, 52.5%; in the assay with SF-295 CNS, 36%; in the assay on SF-539 CNS, 54.9%. Moreover, the growth in the assay on UACC-257 melanoma was 11.8%; with M14 melanoma, 59.4%; in the assay on HCT-15 colon it was 23.5%; in the assay with HT29 colon, 69%; with SNB-75 CNS, 55.2%; in the assay with SNB-19 CNS, 72.1%. In addition, the growth is 32.7% with U251 CNS, 43.4% in the assay with PC-3 prostate, 56.9% in the assay with UACC-62 melanoma and 76.1% in the assay on SK-MEL-28 melanoma.
